Growth data for 16 compounds are collected here from PubChem BioAssay (NCI).

Compounds without any hit were thinned out: in the full panel of roughly 83,000, 20% have a hit.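 Step 1: grow cells in 96-well plates. Step 2: add test compound at a single concentration. Step 3: incubate 48 h. Step 4: record percent growth.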 Values without a mark were called inactive. Activity calls are given as the source filed them. How the source made its calls: active means growth percent below 10; inactive means the rest.

Some test systems named below: T-47D breast; BT-549 breast; MDA-MB-435 melanoma; SW-620 colon; MCF7 breast; HCT-116 colon; HCC-2998 colon; KM12 colon.
Test in all cases: NCI-60 one-dose screen, 48 h (100 = growth as untreated, 0 = no growth, -100 = all killed)
Common to all, as to details: 10 µM unless noted

`COc1cccc(/C=C/C(=O)c2cc3c(N)c(C(=O)Nc4ccccc4)sc3nc2C)c1`: the growth with T-47D breast is 33%; in the assay with BT-549 breast it was 30.3%; with MDA-MB-435 melanoma it was -6.91% (active); in the assay with SW-620 colon, 0.132% (active); with MCF7 breast it was 7.88% (active); with HCT-116 colon, 14.9%. In addition, the growth was -37% (active) in the assay on HCC-2998 colon and 17.6% with KM12 colon.

As for `N#Cc1c(-c2ccc(Cl)cc2)nc(NN=Cc2cccc(O)c2)nc1N1CCOCC1`, the growth was 64.6% with T-47D breast; 73.1% with BT-549 breast; 87% with MDA-MB-435 melanoma; 64.8% in the assay with SW-620 colon; 60.1% in the assay with MCF7 breast; 57.9% in the assay on HCT-116 colon. The figures for the growth in the assay on HCC-2998 colon and in the assay with KM12 colon were 103% and 81%, respectively.

Take `CC(C)=NNc1ccccn1`: the growth with T-47D breast is 15.4%; in the assay with BT-549 breast it was 62.5%; in the assay with MDA-MB-435 melanoma it was 55.2%; in the assay with SW-620 colon it was 26.2%; in the assay with MCF7 breast, 18%; with HCT-116 colon, 23.6%. For the same compound, the growth in the assay on HCC-2998 colon is 48.1%; with KM12 colon, 38.2%.

For `Cc1nc2c(=O)[nH]c(SCC(=O)Nc3cccc(F)c3)nc2[nH]c1=O`, the growth is 97.1% with T-47D breast; 104% with BT-549 breast; 103% in the assay on MDA-MB-435 melanoma; 101% in the assay with SW-620 colon; 92.7% in the assay with MCF7 breast; 103% in the assay on HCT-116 colon. Further, the growth was 104% in the assay on HCC-2998 colon and 105% with KM12 colon.

`O=C(c1ccc(-c2nc(CSc3nc4ccccc4s3)no2)cc1)N1CCSCC1`: the growth is 11.1% in the assay on T-47D breast; 67.7% in the assay on BT-549 breast; 70.6% with MDA-MB-435 melanoma; 82.4% in the assay with SW-620 colon; 72.5% in the assay on MCF7 breast; 49.8% in the assay on HCT-116 colon. The values for the growth in the assay on HCC-2998 colon and in the assay with KM12 colon were 94.9% and 57.7%, respectively.

With `O=C(O)c1[nH]c(=O)[nH]c(=O)c1[N+](=O)[O-]`, the growth in the assay on T-47D breast is 109%; in the assay on BT-549 breast, 107%; with MDA-MB-435 melanoma, 106%; with SW-620 colon, 109%; in the assay with MCF7 breast, 98.8%; in the assay with HCT-116 colon, 100%. For the same compound, the growth is 99.2% in the assay on HCC-2998 colon and 115% in the assay on KM12 colon.

Regarding `N#C/C(=C\c1ccc2ccccc2c1)c1cc2ccccc2[nH]1`, the growth in the assay with T-47D breast was 32.9%; with BT-549 breast it was 59.8%; in the assay with MDA-MB-435 melanoma, -19% (active); with SW-620 colon, 15.8%; in the assay with MCF7 breast, 14.4%; with HCT-116 colon it was 16.8%. Further, the growth with HCC-2998 colon is 60.4%; with KM12 colon, 25.5%.

For `O=C1/C(=C/c2ccc(Cl)cc2)COc2ccc(O)c(O)c21`, the growth in the assay with T-47D breast is -14.8% (active); in the assay on BT-549 breast it was 5.45% (active); with MDA-MB-435 melanoma, 1.56% (active); with SW-620 colon, -9.64% (active); in the assay with MCF7 breast, 9.76% (active); in the assay on HCT-116 colon, 0.395% (active). In addition, the growth in the assay on HCC-2998 colon is 5.98% (active); with KM12 colon, -2.9% (active).

For `C[C@@H]1CCC[C@H]1CC(N)C(=O)O` (stereo partly drawn), the growth in the assay on T-47D breast was 106%; in the assay with BT-549 breast it was 106%; in the assay on MDA-MB-435 melanoma, 98.6%; with SW-620 colon, 102%; in the assay with MCF7 breast it was 91.7%; in the assay with HCT-116 colon, 95.7%. Moreover, the growth in the assay with HCC-2998 colon is 103%; with KM12 colon it was 106%.

Regarding `CCN1CCN(Cc2cn(CC(=O)Nc3ccc4c(ccn4Cc4ccccc4)c3)nn2)CC1`, the growth in the assay with T-47D breast was 91.1%; in the assay with BT-549 breast, 96.1%; with MDA-MB-435 melanoma it was 97.7%; with SW-620 colon it was 99.3%; in the assay with MCF7 breast it was 99.5%; in the assay with HCT-116 colon, 99.2%. Besides, the growth in the assay on HCC-2998 colon was 110%; with KM12 colon, 101%.

For `OB(O)c1cccc(-c2nc3ccc4[nH]ncc4c3c3c2CCCC3)c1`, the growth is 66.6% in the assay with T-47D breast; 35.5% in the assay on BT-549 breast; 45.3% in the assay with MDA-MB-435 melanoma; 29.9% with SW-620 colon; 70.1% with MCF7 breast; 25% in the assay on HCT-116 colon. In addition, the growth in the assay with HCC-2998 colon is 77.3%; with KM12 colon, 36.1%.

`CC1=Nc2cnc(Nc3ccc(OCCN4CCCCC4)cc3)nc2Nc2ccccc21`: the growth in the assay on T-47D breast was 66.4%; with BT-549 breast, 78.6%; in the assay on MDA-MB-435 melanoma it was 56.3%; in the assay with SW-620 colon it was 62.3%; in the assay on MCF7 breast, 67.6%; with HCT-116 colon it was 64.1%. Also, the growth is 67% in the assay on HCC-2998 colon and 12.8% in the assay with KM12 colon.

Consider `CCOC(=O)c1c(NC(=O)c2ccc(C(C)C)cc2)sc2c(CN(C)C)c(O)ccc12`, for which the growth in the assay on T-47D breast was 61%; in the assay on BT-549 breast, 89.7%; in the assay with MDA-MB-435 melanoma it was 21.3%; with SW-620 colon it was -58.6% (active); with MCF7 breast it was 15.2%; in the assay on HCT-116 colon, 4.82% (active). Besides, the growth was -55.8% (active) in the assay with HCC-2998 colon and 1.36% (active) in the assay on KM12 colon.

Consider `O=C(Nn1c2c(sc1=Nc1ccccc1)C(=O)c1ccccc1C2=O)c1cc2ccc1CCc1ccc(cc1)CC2`, for which the growth in the assay with T-47D breast is 71.1%; with BT-549 breast, 67.9%; with MDA-MB-435 melanoma, -72.5% (active); with SW-620 colon, 75.9%; in the assay on MCF7 breast, 45.6%; in the assay on HCT-116 colon it was 60.9%. Also, the growth with HCC-2998 colon was 86.8%; in the assay with KM12 colon, 78.8%.

For `CN(C)CCNC(=O)c1cccc(-c2cnc3ccc(-c4ccc5c(c4)OCO5)nn23)c1`, the growth in the assay with T-47D breast is 75.2%; in the assay on BT-549 breast, 80.7%; in the assay on MDA-MB-435 melanoma, 86%; with SW-620 colon, 52.8%; in the assay on MCF7 breast, 27.1%; with HCT-116 colon, 5.58% (active). Besides, the growth in the assay on HCC-2998 colon is 77.3%; in the assay with KM12 colon, 17.6%.

Regarding `Oc1c(Cl)cc(Cl)cc1/C=N/Nc1nnc(N/N=C/c2cc(Cl)cc(Cl)c2O)c2ccccc12`, the growth with T-47D breast is 14.8%; in the assay on BT-549 breast it was 15.7%; with MDA-MB-435 melanoma it was 14.2%; with SW-620 colon it was 17.2%; in the assay on MCF7 breast, 7.3% (active); in the assay with HCT-116 colon, 10%. The figures for the growth with HCC-2998 colon and in the assay on KM12 colon were 33.1% and 6.29% (active), respectively.
